# Assay results from PubChem BioAssay AID1851 (National Center for Advancing Translational Sciences (NCATS), 2009).
# Values joined by “and” are separate entries in the source; they are usually repeats but may differ in a detail not shown here. Equal entries are not always repeated. About 5,800 (36%) of roughly 16,000 compounds were called active. Another 23% or so got no clear call; they are omitted. Some of the results follow. A structure can be active in one record and inactive in another. Values without a mark were called inactive. Calls follow the shape of the dose curve; as a rule, active = well fitted curve in the direction sought with a large enough effect; inconclusive = small, poorly fitted or top-dose-only effect, or effect the other way; inactive = no such curve, though single readings can be large or run the other way.
# Molecular target: Cytochrome P450 2C19 (Homo sapiens) (UniProt P33261)
# Sequence (P33261 whole entry, looked up): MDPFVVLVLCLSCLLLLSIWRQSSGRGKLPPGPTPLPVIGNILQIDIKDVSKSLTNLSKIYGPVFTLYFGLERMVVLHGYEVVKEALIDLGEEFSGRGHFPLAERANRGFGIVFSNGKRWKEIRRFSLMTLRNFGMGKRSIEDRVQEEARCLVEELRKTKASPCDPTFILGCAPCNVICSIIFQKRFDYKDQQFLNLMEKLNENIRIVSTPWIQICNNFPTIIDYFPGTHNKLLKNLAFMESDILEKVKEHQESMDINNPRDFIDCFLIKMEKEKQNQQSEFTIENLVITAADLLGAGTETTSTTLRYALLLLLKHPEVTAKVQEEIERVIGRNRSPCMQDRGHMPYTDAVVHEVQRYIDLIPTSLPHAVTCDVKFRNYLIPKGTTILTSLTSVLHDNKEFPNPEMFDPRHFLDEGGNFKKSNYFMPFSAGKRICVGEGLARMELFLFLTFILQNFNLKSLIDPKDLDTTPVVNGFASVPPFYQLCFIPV
# Experiment: Cytochrome panel assay with activity outcomes
# Conditions: recombinant CYP, pro-luciferin dealkylation, luminescence, p450-cyp2c19; series mostly up to 57.1 µM
# % is scaled to controls: 0 for no effect and ±100 for the full control effect.
Structure (SMILES),AC50,"activity, negative = inhibition"
O=C(c1cc(Br)ccc1O)c1cc(Br)ccc1O,0.2 µM (active),–
N=C(N)SCCc1ccc(CCSC(=N)N)cc1,inactive,–
CCCCC1(C)OC(=O)C(=Cc2ccc(N(CC)CC)cc2)C(=O)O1 (stereo not drawn),10 µM (active),–
CC(=O)NCCNc1nc(-c2ccc(N(C)C)cc2)nc2ccccc12,inactive,–
CCCCCCCOC1(c2ccccc2)OC(=O)c2ccccc21 (stereo not drawn),3.55 µM (active),–
COc1cccc(Cn2c(=O)c(-c3cn(C)c4ccccc34)nc3cnc(N4CCOCC4)nc32)c1,inactive,–
O=C1/C(=C\c2ccccn2)SC(=S)N1Nc1ncc(C(F)(F)F)cc1Cl,7.94 µM (active),–
CCOC(=O)c1cnc(-n2nc(C)cc2C)nc1NCCO,inactive,–
Cc1nnsc1SC(C)C(=O)O (stereo not drawn),inactive,–
Clc1ccc(CSc2nnc(-c3cccnc3)o2)cc1,3.55 µM (active),–
COc1cc2c(cc1OC)-c1cc3ccc(OC)c(OC)c3c[n+]1CC2,inactive,–
CCC/C=C(\CCC)C(NC(=O)c1ccc(-c2ccccc2)cc1)c1ccc(C(=O)OC)cc1 (stereo not drawn),inactive,–
Cc1cccc(CNc2cc(-c3ccc(N(C)C)cc3)ncn2)c1,3.16 µM (active),–
O=c1ccc2cc(O)c(O)cc2o1,–,-12.2% [at 25.6 µM]
O=C(NC1(C(F)(F)F)NC(=O)N(Cc2cccnc2)C1=O)c1ccccc1 (stereo not drawn),15.8 µM (active),–
Cc1ccc(S(N)(=O)=O)cc1NC(=O)/C=C/c1cccs1,inactive,–
CNC(=O)[C@H]1O[C@H](n2cnc3c(NCc4cccc(I)c4)ncnc32)[C@@H](O)[C@@H]1O,inactive,–
COc1ccc([C@H]2Sc3ccccc3N(CCN(C)C)C(=O)[C@H]2OC(C)=O)cc1,inactive,–
C#CCCCO/N=C1/C[C@@H](O)[C@@H](O)[C@@H]2[C@@H]3C(=O)N(C[C@@H]4CCCO4)C(=O)[C@H]3CC[C@H]12,–,-15.3% [at 11.4 µM]
C=CCCC(=O)Nc1nc(C)c(-c2csc(Nc3ccc(Cl)cc3)n2)s1,1.26 µM (active),–
Cc1c(Cl)cccc1NC(=O)c1ccc(-n2ccnc2)nc1,0.0447 µM (active),–
CC1(C)O[C@@H]2C[C@H]3[C@H]4C[C@H](F)C5=CC(=O)CC[C@]5(C)[C@@H]4[C@H](O)C[C@]3(C)[C@]2(C(=O)CO)O1,inactive,–
COc1cccc(CNCCNC(=O)c2nonc2N)c1,15.8 µM (active),–
COc1cc2c(C(=O)NCc3ccc(C)o3)cn(CC(C)C)c(=O)c2cc1OC,35.5 µM (active),–
NC(=O)CN1CCOCCOCCOCCOCCOCC1,inactive,–

Structure (SMILES),AC50,"activity, negative = inhibition"
C=CCN1C(=NC(=O)CC)SC2CS(=O)(=O)CC21 (stereo not drawn),inactive,–
Cc1nccn1C[C@@H]1CCc2c(c3ccccc3n2C)C1=O,inactive,–
CC(=O)N=c1sc(S(N)(=O)=O)nn1C,inactive,–
Oc1c(Br)cc(Br)cc1CN(Cc1cc(Br)cc(Br)c1O)C1CCCCC1,0.316 µM (active),–
COc1ccc(C2C(=O)N(CCc3ccccc3)CC(=O)N2C2CCCC2)cc1 (stereo not drawn),11.2 µM (active),–
COc1cccc(N(C(=O)Cn2nnc(-c3ccc(C)cc3)n2)C(C(=O)NC(C)(C)C)c2c[nH]c3ccccc23)c1 (stereo not drawn),10 µM (active),–
CN(C)c1nccc(N(Cc2ccccc2)Cc2ccccc2)c1C#N,4.47 µM (active),–
CN(CC(=O)Nc1cccc2c1CCCC2)S(=O)(=O)c1ccc(Br)cc1,5.01 µM (active),–
CCOC(=O)C1CCCN(C(=O)CSCc2ccccc2)C1 (stereo not drawn),11.2 µM (active),–
C[C@@H]1CC[C@H]2C(=O)O[C@H](CN=[N+]=[N-])CN2[C@@H]1c1ccc(Br)cc1,0.398 µM (active),–
NCCCCCCNS(=O)(=O)c1cccc2c(Cl)cccc12,200 nM (active) and 10 nM (active),–
N#Cc1c(-c2cccs2)nc(SCC(=O)c2cccs2)[nH]c1=O,15.8 µM (active),–
O=[N+]([O-])c1ccc(C2CCCC/C2=N\OCc2cccc(F)c2)c([N+](=O)[O-])c1 (stereo not drawn),7.08 µM (active),–
CC(=O)N1CCC[C@@]2(CCN(Cc3nccs3)C2)C1,inactive,–
COCCNc1cc(-c2ccccc2C(F)(F)F)ncn1,7.94 µM (active),–
N#C/C(=C\c1cn[nH]c1-c1ccccc1)C(=O)NC1CCCCCC1,17.8 µM (active),–
CC(=O)Nc1ccc([N+](=O)[O-])cn1,inactive,–
COc1ccc(/C=C/C(=O)Nc2ccccc2C(=O)N2CCCC2)cc1,inactive,–
CCCCNC(=O)Cc1coc2ccc3ccccc3c12,3.16 µM (active),–
CC[N+](C)(CC)CCOC(=O)C1c2ccccc2Oc2ccccc21,inactive,–
CC(=O)Oc1cc(C(C)C)c(OCCN(C)C)cc1C,inactive,–
c1ccc(C(c2ccccc2)N2CC[C@@]3(CCCNC3)C2)cc1,inactive,–
C[C@@H](O)[C@H]1C(=O)N2C(C(=O)O)=C(S[C@@H]3CN[C@H](C(=O)N(C)C)C3)[C@H](C)[C@H]12,inactive,–
CC1(C)[C@@H]2CC[C@]1(CC(=O)O)[C@H](Cl)C2,–,3.64% [at 11.4 µM]
O=C(O)[C@@H]1CS[C@@]2(CCCN(Cc3ccccc3)C2)N1,–,7.34% [at 11.4 µM]

Structure (SMILES),AC50,"activity, negative = inhibition"
COC(=O)C(Cc1ccc(OC(=O)c2ccc(Cl)cc2)cc1)N1Cc2ccccc2C1=O (stereo not drawn),2.82 µM (active),–
CCCCCCCCCCCCCCCCCCc1ccc(C(=O)/C=C\C(=O)O)cc1,inactive,–
Cn1cc(-c2nc3cnc(Oc4ccccc4)nc3n(C3CC3)c2=O)c2ccccc21,inactive,–
C[C@H](Nc1ncnc2sc3c(c12)CCC3)C(=O)O,inactive,–
O=C(OCn1ncc(Cl)c(Cl)c1=O)c1cccc(C(F)(F)F)c1,2.24 µM (active),–
COc1cc(OC)c2nc(C)c3c(c2c1)N(c1ccc(O)cc1)CC3,14.1 µM (active),–
NCCCCCc1nnc(SCc2ccccc2Cl)o1,4.47 µM (active),–
Cc1cc(C)n(-c2cc(N3CCN(C(=O)c4ccc(C(C)(C)C)cc4)CC3)ccc2[N+](=O)[O-])n1,2.82 µM (active),–
Cn1cccc1C(=O)N1CCC2(CC1)CCN(c1ccccn1)CC2,inactive,–
Cc1cnc(CNc2ccnc(-c3ccccc3C)n2)cn1,inactive,–
C/C=C\C[C@H](C)[C@H](O)[C@H]1C(=O)N[C@@H](CC)C(=O)N(C)CC(=O)N(C)[C@@H](CC(C)C)C(=O)N[C@@H](C(C)C)C(=O)N(C)[C@@H](CC(C)C)C(=O)N[C@@H](C)C(=O)N[C@@H](C)C(=O)N(C)[C@@H](CC(C)C)C(=O)N(C)[C@@H](CC(C)C)C(=O)N(C)[C@@H](C(C)C)C(=O)N1C,inactive,–
CC(=O)c1c(C)nc(-c2ccccc2)n1O,inactive,–
Clc1ccc(/C=N/c2c(-c3ccc(Cl)cc3)nc3n2CCS3)cc1,14.1 µM (active),–
CN=c1nc(-c2ccccc2)n(-c2ccccc2)s1,3.16 µM (active),–
CCCCCCN(CCCCCC)C(=O)Cc1c(-c2ccc(F)cc2)[nH]c2ccccc12,3.98 µM (active),–
CN(C)CCCNC(=O)c1cc2c3ccccc3n(C)c2s1,inactive,–
O=C(Cc1csc(Nc2nc(=S)[nH]c3ccccc23)n1)NCc1cccc(Cl)c1,0.794 µM (active),–
Nc1c(-c2cccs2)cnn1-c1nc(-c2ccc(F)cc2)cs1,inactive,–
CC(C)NC(=O)N1CCCC2(CCN(C(=O)c3ccncc3)CC2)C1,inactive,–
CC(NC(=O)CN1CCCC1)C12CC3CC(CC(C3)C1)C2 (stereo not drawn),15.8 µM (active),–
Cc1nc(S(=O)(=O)NC2CCCCC2)c(C#N)c(C)c1Cl,2.82 µM (active),–
CC1CCN(C(=O)c2ccc(COc3ccccc3Cl)o2)CC1,8.91 µM (active),–
O=C(c1ccccc1)c1ccc(OCC(O)CN2CCN(Cc3ccccc3)CC2)cc1 (stereo not drawn),4.47 µM (active),–
Cc1cc(Oc2ccccc2)nc(NCc2ccccc2)n1,3.16 µM (active),–
Cc1nc(SC2CC(=O)N(c3ccc([N+](=O)[O-])cc3)C2=O)nc2c1CCCC2 (stereo not drawn),4.47 µM (active),–

Structure (SMILES),AC50,"activity, negative = inhibition"
CC1=C[N+](=O)c2ccccc2[N+]1=O,–,5.82% [at 11.4 µM]
O=c1oc2c(Cl)cc(Cl)cc2cc1-c1nnc(Nc2ccccc2F)s1,inactive,–
CCNc1ncc2nc(-c3ccc(OC)cc3)c(=O)n(Cc3cccs3)c2n1,inactive,–
CC(=NCC(=O)O)c1ccccc1,–,0.942% [at 11.4 µM]
CCCC[C@@H]1C[C@H]1C(NC(=O)c1cccnc1)c1ccc(Cl)cc1 (stereo partly drawn),2 µM (active),–
CCC/C=C(\CCC)C(NS(=O)(=O)c1cccc2cccnc12)c1ccc(C(=O)OC)cc1 (stereo not drawn),3.16 µM (active),–
C=CCn1c(SCc2ccccc2)nc2scc(-c3ccc(C)o3)c2c1=O,inactive,–
Cc1ccc(-n2ncc3c(=O)n(CC(=O)NCC4CCCO4)cnc32)cc1 (stereo not drawn),inactive,–
COc1cccc(C2=NOC(C(=O)NCCN3CCOCC3)C2)c1 (stereo not drawn),inactive,–
CN1C(C(=O)Nc2ccccn2)=C(O)c2sccc2S1(=O)=O,–,-5.67% [at 25.6 µM]
CC(C)N=C(N)/N=C(\N)Nc1ccc(Cl)cc1,–,-16.3% [at 25.6 µM]
Cc1nc2cnc(N(C)C)nc2n(CCc2ccccc2)c1=O,0.631 µM (active),–
Nc1nc(SCc2ccc([N+](=O)[O-])cc2)c2ncn([C@@H]3O[C@@H](CO)[C@@H](O)[C@H]3O)c2n1,inactive,–
O=C(O)CC(c1ccccc1)n1cnnn1 (stereo not drawn),inactive,–
COc1cccc(-c2nc(NCc3ccccc3OC)c3ccccc3n2)c1,7.94 µM (active),–
CN1CCN(c2ncc3ncc(=O)n(Cc4ccc(F)cc4)c3n2)CC1,inactive,–
CCOC(=O)c1c(C)nc2c(c1-c1ccccc1)C(=O)CC(C)(C)C2,7.08 µM (active),–
C=CCN(CC=C)CC(O)Cn1c2ccccc2c2ccccc21 (stereo not drawn),0.562 µM (active),–
C[C@@H]1CN(CCCn2c3ccccc3c3ccccc32)C[C@H](C)N1,3.16 µM (active),–
Cc1ccc(C(C(=O)NC2CCCCC2)N2CCN(C(=O)c3ccco3)CC2)cc1 (stereo not drawn),8.91 µM (active),–
C[C@H](N)C(=O)O,inactive,–
CSc1ccccc1N1CCN(C(=O)Nc2ccc3c(c2)NC(=O)CO3)CC1,7.94 µM (active),–
COc1ccc(C2(CNC(=O)/C=C/c3ccco3)CCCC2)cc1OC,7.94 µM (active),–
